These results are taken from PubChem BioAssay (NCATS).

The structures appear in SMILES notation. Results filed as inconclusive are left out. Where a call stands in place of a potency, no number is given. Calls of active or inactive are those of the source. The call rests on the fitted dose curve; in most records, active means well fitted curve in the direction sought with a large enough effect; inconclusive means small, poorly fitted or top-dose-only effect, or another doubt; inactive means no such curve, though single readings can be large; an effect the other way counts as inactive or inconclusive.

The target in assay [1] is Aldehyde dehydrogenase, mitochondrial (Homo sapiens) (UniProt P05091). The assay can be described thus: qHTS for Inhibitors of the Aldehyde Dehydrogenase Family (ALDH2) Primary screen (AID 2061308). Further: nearly all actives have a fitted effect of over 55% in size. A general note: Quantitative high-throughput screening tests each substance at several concentrations.
In assay [2] the target is Retinaldehyde dehydrogenase 3 (Homo sapiens) (UniProt P47895). The assay can be described thus: qHTS for Inhibitors of the Aldehyde Dehydrogenase Family (ALDH1A3) Primary screen (AID 2061315).

`Cc1ccc(S(=O)(=O)Nc2ccccc2C(=O)Nc2cccc(-c3ccccc3)c2)cc1`: the Potency entry in assay [1] and in assay [2] was “inactive” each time.
As to `O=C(NC(c1ccco1)c1cc(Cl)c2cccnc2c1O)c1ccc(F)c(F)c1` (stereo not drawn), the Potency result in assay [1] and in assay [2] was “inactive” each time.
Turning to `Cc1cc2c(s1)c1cnn(Cc3cc(C(F)(F)F)ccc3F)c(=O)c1n2C`, the Potency result in assay [1] and in assay [2] was “inactive” throughout.
For the compound `COc1cccc(NC(=S)N2CCN(c3ccc4ccccc4n3)CC2)n1`, the Potency entry in assay [1] and in assay [2] was “inactive” throughout.
As for `O=C(OCC#CCSc1nnc(-c2cccc3ccccc23)o1)c1csc2ccccc12`, the Potency entry in assay [1] and in assay [2] was “inactive” each time.
As to `COc1ccccc1-c1csc(N2CCC(C(N)=O)CC2)n1`, the Potency entry in assay [1] and in assay [2] was “inactive” throughout.
Consider `CC1(C)CC(=O)C2=C(C1)NC(Nc1nc3ccccc3o1)=NC21CCCCC1`, for which the Potency entry in assay [1] and in assay [2] was “inactive” in each case.
On to `Cc1nc(NCc2ccccc2)c2nc(-c3ccccc3)n(CCN(C)C)c2n1`, for which the Potency entry in assay [1] and in assay [2] was “inactive” throughout.
For `CCN(CC)CCCCn1c(-c2ccccc2)nc2c(N3CCOCC3)nc(C)nc21`, the Potency entry in assay [1] and in assay [2] was “inactive” in each case.
As for `N#Cc1c(-c2ccccc2C(F)(F)F)nc2ccccc2c1NCc1ccc(-c2cccnc2)cc1`, the Potency result in assay [1] and in assay [2] was “inactive” throughout.
For the compound `O=[S+]([O-])(Nc1ccc(N2CCNCC2)cc1)c1ccc(NCc2cccc(Cl)c2O)cc1`, the Potency result in assay [1] and in assay [2] was “inactive” each time.
For the compound `Cc1cc(NS(=O)(=O)c2ccc(NC(=O)Cc3ccc(Cl)c(C(F)(F)F)c3)cc2)no1`, the Potency result in assay [1] and in assay [2] was “inactive” each time.
Regarding `CC(C)(C)NS(=O)(=O)c1cccc(-c2nnc(SCc3ccc(C(=O)O)cc3)n2-c2ccccc2)c1`, the Potency result in assay [1] and in assay [2] was “inactive” in each case.
Consider `NC(=O)c1cccc(C[C@H](C(=O)O)N2C(=O)c3ccc(C(=O)O)cc3C2=O)c1`, for which the Potency result in assay [1] and in assay [2] was “inactive” each time.
